An excerpt weighted towards active compounds, which were near 2.4% of everything screened.
POLB inh = DNA polymerase beta (human) inhibition. 1.3% of 340,000 active. Pol beta primer extension/strand displacement, fluorescence kinetic. Potency, µM (highest dose often 114 µM), usual class: inhibitors
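Enzyme-only controls used 10 nM Pol beta; buffer lacking enzyme served as negative control. Compound preincubated 15 min, then 50 nM substrate added; 0 and 10 min reads at room temperature.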
POLI inh = blocks human DNA polymerase iota activity; Potency, µM (highest dose often 115 µM), usual class: inhibitors; Q9UNA4; 1% of 390,000 active; Pol iota fluorescent replication assay, 10 min
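Fluorescent replication assay read twice, at 0 min and 10 min after adding 50 nM (final) substrate. Enzyme (10 nM) and compounds were first incubated 15 min at room temperature; enzyme-free buffer wells were negative controls.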
Pol eta inh = inhibitors of human DNA polymerase eta; 1.2% of 390,000 active; Potency, µM (doses to about 114 µM), hits mostly inhibitors; recombinant Pol eta, fluorescent DNA replication assay
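Pol eta (10 nM) was preincubated with compounds for 15 min at room temperature, after which fluorescent replication substrate (50 nM final) was added to start the reaction. Fluorescence was read kinetically at 0 and 10 min.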
FEN1 inh = human FEN1 inhibition. AID 588795. P39748. Potency, µM (top dose mostly 114 µM), actives largely listed as inhibitors. 0.35% of 390,000 active. Recombinant FEN1 flap cleavage, fluorescence, 15 min; further: nearly all actives have a fitted effect of over 65% in size
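In this screen, 50 nM flap DNA substrate was added to 10 nM FEN1 pretreated with compound for 15 min at room temperature; cleavage was followed with reads at 0 and 15 min, and Hill fitting gave concentration–response parameters.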
Pol kappa inh = inhibitors of human DNA polymerase kappa. purified Pol kappa, fluorescent DNA synthesis assay, 10 min. Potency, µM (highest dose often 107 µM), usual class: inhibitors. 0.53% of 400,000 active. AID 588579
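Enzyme at 10 nM met test compounds for 15 min at room temperature. Substrate addition (50 nM final) began the reaction, which was monitored by fluorescence at 0 and 10 min.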
WRN inhibitor = WRN helicase (human) inhibition; Q14191; WRN helicase unwinding, fluorescent forked duplex, kinetic; Potency, µM (series often up to 114 µM), usual class: inhibitors; 0.46% of 360,000 active; AID 651768; further: nearly all actives have a fitted effect of over 55% in size
Target sequence (Q14191 whole entry, looked up): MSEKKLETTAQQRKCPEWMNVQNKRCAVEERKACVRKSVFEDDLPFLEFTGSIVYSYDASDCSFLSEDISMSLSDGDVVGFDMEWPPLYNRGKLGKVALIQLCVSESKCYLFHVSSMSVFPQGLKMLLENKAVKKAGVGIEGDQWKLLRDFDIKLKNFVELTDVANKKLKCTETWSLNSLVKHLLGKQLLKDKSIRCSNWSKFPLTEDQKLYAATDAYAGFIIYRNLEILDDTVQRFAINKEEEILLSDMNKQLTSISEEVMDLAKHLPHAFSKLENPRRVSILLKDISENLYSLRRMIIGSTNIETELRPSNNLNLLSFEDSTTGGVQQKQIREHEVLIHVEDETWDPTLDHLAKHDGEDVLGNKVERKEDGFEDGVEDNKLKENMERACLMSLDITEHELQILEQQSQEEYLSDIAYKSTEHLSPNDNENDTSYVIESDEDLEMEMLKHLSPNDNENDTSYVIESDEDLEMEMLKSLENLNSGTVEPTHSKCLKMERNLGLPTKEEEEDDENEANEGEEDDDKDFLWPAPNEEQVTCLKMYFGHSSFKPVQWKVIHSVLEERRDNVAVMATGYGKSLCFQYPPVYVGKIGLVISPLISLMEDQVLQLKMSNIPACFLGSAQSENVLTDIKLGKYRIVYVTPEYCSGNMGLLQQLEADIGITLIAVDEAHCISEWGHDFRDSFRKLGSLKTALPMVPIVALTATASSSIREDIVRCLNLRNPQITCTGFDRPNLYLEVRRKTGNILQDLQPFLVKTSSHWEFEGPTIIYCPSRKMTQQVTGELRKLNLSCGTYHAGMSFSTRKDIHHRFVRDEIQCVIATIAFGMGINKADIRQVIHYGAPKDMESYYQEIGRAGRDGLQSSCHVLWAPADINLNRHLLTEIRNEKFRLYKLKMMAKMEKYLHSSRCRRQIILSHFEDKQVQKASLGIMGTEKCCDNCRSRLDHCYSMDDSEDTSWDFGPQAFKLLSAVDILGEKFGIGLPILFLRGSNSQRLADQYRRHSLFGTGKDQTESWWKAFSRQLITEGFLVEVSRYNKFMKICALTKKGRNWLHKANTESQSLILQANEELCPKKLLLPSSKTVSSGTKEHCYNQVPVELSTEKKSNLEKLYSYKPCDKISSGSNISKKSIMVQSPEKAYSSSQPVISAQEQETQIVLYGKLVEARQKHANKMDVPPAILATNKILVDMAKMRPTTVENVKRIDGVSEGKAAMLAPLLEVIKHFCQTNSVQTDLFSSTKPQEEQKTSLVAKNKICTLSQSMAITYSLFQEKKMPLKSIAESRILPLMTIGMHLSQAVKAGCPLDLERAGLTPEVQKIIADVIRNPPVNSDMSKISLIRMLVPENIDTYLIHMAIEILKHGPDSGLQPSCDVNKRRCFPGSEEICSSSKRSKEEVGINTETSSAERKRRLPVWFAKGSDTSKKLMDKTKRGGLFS
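Fluorescence dequenching readout, ex 525 nm/em 598 nm, kinetic mode: forked duplex DNA (100 nM final) with adjacent fluorophore and quencher unwound by WRN (20 nM final) with 2 mM ATP. Compound preincubation 15 min, room temperature.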
Of the large screens only hits and unclear results are named; the others gave an inactive call. The call rests on the fitted dose curve; in most records, active means well fitted curve in the direction sought with a large enough effect; inconclusive means small, poorly fitted or top-dose-only effect, or another doubt; inactive means no such curve, though single readings can be large; an effect the other way counts as inactive or inconclusive.

O=C(CCl)Nc1nccs1	none
CCCC12CN3CN(C1)CC(CCC)(C3)C2O (centres undefined)	none
N.N.N.N.N.N.N.N.N.N.N.N.N.N.O.O.[Ru+4].[Ru+5].[Ru+5]	Pol kappa inh 27µM (no result: POLB inh, POLI inh, Pol eta inh, FEN1 inh, WRN inhibitor)
CC1=C(C/C(C)=C/c2ccccc2)/C(=C/CO)[C@@H]2OC(=O)O[C@]2(C)C12CC2	none (no result: POLB inh)
COc1cc(C=C2C(=O)NC(=O)NC2=O)ccc1OCc1ccc([N+](=O)[O-])cc1	WRN inhibitor 45µM
COC(=O)C1=Nc2ccccc2/C1=C\c1c(O)n(-c2ccc(Br)cc2)c(=O)[nH]c1=O	POLB inh inconclusive, Pol eta inh 35µM, WRN inhibitor 50µM
CC[C@H](C)/C=C(C)/C=C/C1=CC2=C(Cl)C(=O)[C@](C)(OC(C)=O)C(=O)C2=CO1	POLI inh 50µM, Pol eta inh 20µM, FEN1 inh inconclusive, Pol kappa inh 79µM, WRN inhibitor 50µM (no result: POLB inh)
C/C=C(\C)C(=O)N[C@@H](c1ccccc1)[C@@H](O)C(=O)O[C@H]1C[C@@]2(O)[C@@H](OC(=O)c3ccccc3)C3[C@](C)(C(=O)[C@H](OC(C)=O)C(=C1C)C2(C)C)[C@@H](O)C[C@H]1OC[C@@]31OC(C)=O (some centres undefined)	none
CC1(C)C(=O)CC[C@]2(C)C3C(=O)C=C4[C@H]5C[C@@](C)(C(=O)O)CC[C@]5(C)CC[C@]4(C)[C@]3(C)CC[C@@H]12 (some centres undefined)	POLB inh 45µM
C=C/C(=C/C(=O)C[C@H](C)C[C@@H](C)CC[C@H](O)[C@H](C)C(=O)C[C@@H](O)[C@H](C)[C@@H](C)OC(=O)C[C@@H](O)C1=C(C)C(=O)OC1=O)CC	Pol kappa inh 4.7µM (no result: POLB inh, POLI inh, Pol eta inh, FEN1 inh, WRN inhibitor)
CCOC(=O)C1=C(N)OC(C)=C(C(=O)OCCOC)C12C(=O)Nc1ccccc12 (centres undefined)	none
CC(C)[C@H]1C(=O)N2CCC[C@H]2[C@]2(O)O[C@](NC(=O)[C@@H]3C=C4c5cccc6[nH]cc(c56)C[C@H]4N(C)C3)(C(C)C)C(=O)N12	POLI inh 22µM
O=C(O)c1ccc(-n2c(O)c(/C=C3\C=Nc4ccccc43)c(=O)[nH]c2=O)cc1	POLI inh inconclusive, Pol eta inh 50µM, FEN1 inh inconclusive
CC(=Nc1ccc2c(c1)CCC2)c1c(O)n(-c2ccccc2)c(=O)[nH]c1=O	none
CNCCc1ccc(O)c(O)c1	POLI inh 89µM, Pol kappa inh inconclusive (no result: FEN1 inh)
COOCC1(C(=O)OC)C[C@H](c2ccc(OC)cc2)N(Cc2ccccc2OC)[C@@H]1c1ccccc1C (some centres undefined)	none (no result: POLB inh, POLI inh, Pol eta inh, FEN1 inh, Pol kappa inh)
O=c1[nH]c(=O)n(-c2cccc(F)c2)c(O)c1/C=C1\C=Nc2ccccc21	POLI inh 14µM
CC(=O)O[C@H]1C(=O)[C@@]2(C)C([C@H](OC(=O)c3ccccc3)[C@]3(O)C[C@H](OC(=O)[C@H](O)[C@@H](NC(=O)c4ccccc4)c4ccccc4)C(C)=C1C3(C)C)[C@]1(OC(C)=O)CO[C@@H]1C[C@@H]2OC(=O)[C@H](C)NC(=O)c1ccc(-c2c3ccc(=O)cc-3oc3cc(O)ccc23)c(C(=O)O)c1 (some centres undefined)	Pol kappa inh 4.7µM (no result: POLB inh, POLI inh, Pol eta inh, FEN1 inh, WRN inhibitor)
C[N+](C)(C)c1ccccc1	none
CCC(=O)OC1(c2cccc(C)c2)CC(C)N(C)CC1C (centres undefined)	none
O=C1NC(=O)N(c2ccccc2)C(=O)/C1=C/c1ccc(Sc2ccccc2)o1	Pol eta inh inconclusive, Pol kappa inh inconclusive, WRN inhibitor 45µM
O=C1NC(=O)C(=Cc2ccc(Oc3ccc([N+](=O)[O-])cc3)cc2)C(=O)N1	POLB inh inconclusive, Pol eta inh inconclusive, WRN inhibitor 25µM
C/C1=C\[C@@H](C)C/C=C/[C@H]2[C@@H]3O[C@]3(C)[C@@H](C)[C@H]3[C@H](Cc4c[nH]c5ccccc45)NC(=O)[C@]32C(=O)/C=C/C(=O)[C@@H]1O	POLB inh 22µM, POLI inh inconclusive, Pol eta inh inconclusive, Pol kappa inh inconclusive

Source: PubChem
